Pol iota inh: qHTS for Inhibitors of Polymerase Iota. 390,000 compounds, 1% hits. Pol iota fluorescent replication assay, 10 min. Potency, µM (series often up to 115 µM), usual class: inhibitors. AID 588590, 2011
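Pol iota at 10 nM preincubated 15 min with compounds at room temperature; reaction started with fluorescent substrate, 50 nM final. Fluorescence read kinetically at 0 and 10 min; buffer-only wells as negative control.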
POLB inh: qHTS Assay for Inhibitors of DNA Polymerase Beta; Potency, µM (titrated, usually from 114 µM), most hits filed as inhibitors; P06746; AID 485314, 2010; Pol beta primer extension/strand displacement, fluorescence kinetic; 340,000 compounds, 1.3% hits
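Kinetic readout of DNA synthesis with strand displacement by Pol beta. Compound and 10 nM enzyme sit 15 min at room temperature; 50 nM substrate starts the reaction, read immediately and at 10 min.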
Pol kappa inh: qHTS for Inhibitors of Polymerase Kappa | DNA polymerase kappa (Homo sapiens), Q9UBT6 | purified Pol kappa, fluorescent DNA synthesis assay, 10 min | Potency, µM (doses to about 107 µM), hits mostly inhibitors | 400,000 compounds, 0.53% hits | AID 588579, 2011
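Kinetic fluorescence readout at 0 and 10 min followed reaction start with substrate at 50 nM final. Beforehand, enzyme (10 nM Pol kappa) stood 15 min with compound at room temperature; buffer-only wells were negative controls.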
POLH inh: qHTS for Inhibitors of Polymerase Eta. Potency, µM (titrated, usually from 114 µM), most hits filed as inhibitors. recombinant Pol eta, fluorescent DNA replication assay. DNA polymerase eta (Homo sapiens), Q9Y253. 390,000 compounds, 1.2% hits
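Fluorescent replication assay: 50 nM final substrate added after a 15 min room-temperature compound preincubation with 10 nM enzyme. Signal taken at 0 min and again at 10 min.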
TDP1 inh: qHTS Assay for Inhibitors of Tyrosyl-DNA Phosphodiesterase (TDP1). recombinant TDP1, AlphaScreen DNA substrate cleavage. 350,000 compounds, 0.28% hits. Tyrosyl-DNA phosphodiesterase 1 (Homo sapiens), Q9NUW8. AID 485290, 2010. Potency, µM (titrated, usually from 130 µM), most hits filed as inhibitors; note: nearly all actives have a fitted effect of over 40% in size
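Here, a 5' biotin and 3' phosphotyrosine-FITC DNA oligonucleotide reports Tdp1 activity: intact substrate bridges AlphaScreen beads, while cleavage leaves a 3' phosphate and drops signal. All incubations at room temperature.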
A number is an active result; 0 = inactive; ? = inconclusive; - = no result shown; [ ] = another dose, or the depositor's remark. A selection: hits, their analogues and other compounds. The true share with any hit is near 2.4%. Calls come from the whole dose curve; as a rule, active = well fitted curve in the direction sought with a large enough effect; inconclusive = small, poorly fitted or top-dose-only effect, or another doubt; inactive = no such curve, though single readings can be large; an effect the other way counts as inactive or inconclusive.

SMILES	Pol iota inh	POLB inh	Pol kappa inh	POLH inh	TDP1 inh
Fc1ccc(Nc2nc(NCc3ccco3)nc3nccnc23)cc1	0	-	0	-	0
Cn1c(-c2ccc(S(=O)(=O)N3CCCC3)cc2)csc1=Nc1ccc(Cl)c(Cl)c1	0	0	0	0	0[12.3 µM]
O=c1[nH]/c(=C/c2ccc3c(c2)OCO3)c(=O)[nH]/c1=C/c1ccc2c(c1)OCO2	0	-	0	-	-
CC(C)(C)[C@H]1CCC(=O)N(CCSc2ccc(Br)cc2)CC1	?	-	0	-	-
COc1ccc(-c2nnc(SCC(=O)Nc3c(C)cccc3C)nc2-c2ccc(OC)cc2)cc1	0	0	0	0	-
O=C1CCc2cc(S(=O)(=O)Nc3cccc(B(O)O)c3)ccc2N1	-	-	-	-	0
CC(C)CC1=C/C(=C/c2ccc(-c3ccccc3)o2)C(=O)O1	20µM	16µM	45µM	2.8µM	0
O=C(NNC(=O)c1cccs1)c1ccc(Cl)nc1	0	-	0	0	89.1µM
COc1cc(/C=C2/NC(=O)NC2=O)cc(Br)c1OCc1ccc(C(=O)O)cc1	0	0	0	0	70.8µM
O=C(NCc1ccc(/C=c2\sc3n(c2=O)CCN=3)o1)C(=O)Nc1ccccc1	-	4.47µM	-	-	0
COc1cccc2c1C(=O)/C(=C/c1ccc(N(C)C)cc1)C2	0	-	0	-	-
Nc1cc([N+](=O)[O-])ccc1N1C(=O)CCCC1=O	?	39.8µM	0	0	20µM
CCN(CC)c1ccc(/C=C2/SC(=O)N(C(C)C)C2=O)o1	0	0	0	0	0
CN(Cc1ccco1)c1ccnc(-c2ccoc2)n1	-	-	?	-	3.5µM
Cn1cncc1C#Cc1ccc2cc(C3(O)CCCCC3)oc(=O)c2c1	0	-	0	0	56µM
C1=C/C(=C2/C=Cc3ccccc32)c2ccccc2N1	0	-	0	-	-
O=C1OC2(c3ccc(O)cc3Oc3cc(O)ccc32)c2ccccc21	-	-	30µM	-	0
CNC(=O)c1c(NC(=O)c2nc3ccccc3s2)sc2c1CCC2	-	45µM	-	-	0
O=C(O)c1cccc(NS(=O)(=O)c2ccc(NC(=O)c3ccco3)cc2)c1	0	0	0	28µM	0
N=C1/C(=C/c2cccn2Cc2ccc(F)cc2)C(=O)N=C2SC=CN12	0	0	0	0	0

Screening data deposited in PubChem BioAssay by National Center for Advancing Translational Sciences (NCATS).
